Reference: PubChem BioAssay (Tox21)
Inconclusive results are not listed. Entries that show only a call come without a potency. Unmarked numbers belong to inactive results. Calls of active or inactive are those of the source. Calls follow the shape of the dose curve; as a rule, active = well fitted cell-killing curve with a large enough effect in the repeat runs; inconclusive = weak or mixed curves, or effect the other way; inactive = no such curve, though single readings can be large or run the other way.

Test: qHTS assay for identifying genotoxic compounds that show differential cytotoxicity against isogenic chicken DT40 cell lines with known DNA damage response pathways - wild type cell line (AID 743012); also: nearly all actives have a fitted effect of over 60% in size
Conditions: DT40 wild type chicken cells viability, CellTiter-Glo, 40 h; series mostly up to 68.4 µM
Text: U.S. Tox21 Program National Center for Advancing Translational Sciences [NCATS] NIH Chemical Genomics Center [NCGC] U.S. Environmental Protection Agency [EPA] National Institutes of Environmental Health Sciences [NIEHS] National Toxicology Program [NTP] U.S. Food and Drug Administration [FDA] Tox21 Assay Overview: DNA repair pathways play a critical role in cellular homeostasis by repairing DNA damage induced by endogenous processes and xenobiotics. Isogenic chicken DT40 cell lines deficient in different DNA repair pathways can be used to identify genotoxic compounds and aid in characterizing the nature of the DNA damage induced. Two DNA repair-deficient cell lines with disrupted genes, Rad54/Ku70 or Rev3, were used to screen the Tox21 10K compound library. Possible genotoxicity was based on the presence of a significant increase in cytotoxicity in one or more of the DNA repair-deficient cell lines compared to that observed in the parental DNA repair-proficient cell line. CellTiter Glo viability assay (Promega, Madison, WI) was used to measure cell viability in these cells after compound treatment. This assay includes the data from the wild type cell line.
Tox21 Assay Protocol Summary: 300 DT40 wild type cells in 5 uL/well were dispensed into white, solid-bottom 1536-well plates using a Multidrop Combi (ThermoFisher Scientific, Waltham, MA) dispenser. After the assay plates were incubated at 37 C/5% CO2 for approximately 0.5 hour, 23 nL of compounds dissolved in DMSO, positive controls or DMSO only was transferred into the assay plate by a pintool work station (Kalypsys, San Diego, CA). The assay plates were incubated at 37 C/5% CO2 for 40 hours. After 5 uL per well of CellTiter-Glo reagent was added into each well of the assay plates, the plates were incubated for 30 min at room temperature and the luminescence intensity of the plates was measured using a ViewLux (PerkinElmer, Shelton, CT) plate reader.
Potency is read from the fitted curve at half-maximal effect.

Compound	Potency	activity change, negative = cytotoxicity
C=C(C)C1CC=C(C)C(O)C1 (stereo not given)	inactive	–
NCC[C@H](O)C(=O)N[C@@H]1C[C@H](N)[C@@H](O[C@H]2O[C@H](CN)[C@@H](O)[C@H](O)[C@H]2O)[C@H](O)[C@H]1O[C@H]1O[C@H](CO)[C@@H](O)[C@H](N)[C@H]1O	inactive	–
NC(=S)Nc1cccc2ccccc12	–	28.7% [at 8.52 µM]
C(=C(c1ccccc1)c1ccccc1)c1ccccc1	inactive	–
CCCCCC[C@@H](CCC)C(=O)O	inactive	–
NCCN1CCNC1=O	inactive	–
CCCC(C)CO (stereo not given)	inactive	–
N#CCc1ccccc1[N+](=O)[O-]	inactive	–
CC(=O)O[C@H](CC(=O)[O-])C[N+](C)(C)C	inactive	–
c1ccc(CCCc2ccccn2)cc1	inactive	–
COc1cc(CCC(C)=O)ccc1O	inactive	–
Cc1ccccc1C(=O)O	inactive	–
[O-][N+](=Nc1ccccc1)c1ccccc1	inactive	–
COC(=O)c1ccc(C(=O)OC)c(C(=O)OC)c1	inactive	–
COc1cc(C(=O)N2CCOCC2)cc(OC)c1OC	inactive	–
CCC(=O)Nc1cccc(N)c1	inactive	–
C=CC(=O)OCCCCCC	inactive	–
COc1ccc(NC(C)=O)cc1	inactive	–
CCCCCCCCCCCCCCCCCCOCC(O)CO (stereo not given)	inactive	–
CCCCNc1ccccc1	inactive	–

Compound	Potency	activity change, negative = cytotoxicity
Cc1ccccc1Br	inactive	–
Cc1ccc(Nc2ccc(O)c3c2C(=O)c2ccccc2C3=O)cc1	inactive	–
CCCC(=O)O[C@]1(C(=O)CCl)[C@@H](C)C[C@H]2[C@@H]3CCC4=CC(=O)C=C[C@]4(C)[C@@]3(F)C(=O)C[C@@]21C	6.68 µM (active)	–
COC(C(=O)O)c1ccccc1 (stereo not given)	inactive	–
CN(C)C(=O)C(CCN1CCC(O)(c2ccc(Cl)cc2)CC1)(c1ccccc1)c1ccccc1	5.96 µM (active)	–
OC[C@H]1O[C@@H]2O[C@H]3[C@H](O)[C@@H](O)[C@@H](O[C@H]4[C@H](O)[C@@H](O)[C@@H](O[C@H]5[C@H](O)[C@@H](O)[C@@H](O[C@H]6[C@H](O)[C@@H](O)[C@@H](O[C@H]7[C@H](O)[C@@H](O)[C@@H](O[C@H]8[C@H](O)[C@@H](O)[C@@H](O[C@H]9[C@H](O)[C@@H](O)[C@@H](O[C@H]1[C@H](O)[C@H]2O)O[C@@H]9CO)O[C@@H]8CO)O[C@@H]7CO)O[C@@H]6CO)O[C@@H]5CO)O[C@@H]4CO)O[C@@H]3CO	inactive	–
O=C(O)c1ccccc1S	inactive	–
CCCCCCCCCCC1CO1 (stereo not given)	61.1 µM (active)	–
C=C(C)[C@H]1CC=C(C)CC1	inactive	–
CC12CCC(CC1=O)C2(C)C (stereo not given)	inactive	–
COc1cccc(OC)c1	inactive	–
NC(=O)CCCCC1CCSS1 (stereo not given)	inactive	–
CN(C)CCOC(c1ccc(Cl)cc1)c1ccccn1 (stereo not given)	inactive	–
Nc1cc(C(Cl)=C(Cl)Cl)c(S(N)(=O)=O)cc1S(N)(=O)=O	inactive	–
CC(C)(C)C(=O)/C=C/c1ccc(Cl)cc1	inactive	–
C=C[Si](OC)(OC)OC	inactive	–
CC(C)(O)C(=O)c1ccc(OCCO)cc1	inactive	–
CCC(C)OC(=O)N1CCCCC1CCO (stereo not given)	inactive	–
CCCCCCCCCCCl	inactive	–
C=C(C)[C@@H]1CCC2=CC(=O)C[C@@H](C)[C@]2(C)C1	inactive	–
